A selection: hits, their analogues and other compounds. The true share with any hit is near 4.2%.
ClpP mod: qHTS Assay for Activators of ClpP; ATP-dependent Clp protease proteolytic subunit (Bacillus subtilis (strain 168)), P80244; purified B. subtilis ClpP, FRET peptide cleavage, 20 min; Potency, µM (highest dose often 57.5 µM); hit rate 1.9% among 340,000; AID 651965, 2013; active = well fitted falling curve with a large enough effect; inconclusive = small, poorly fitted or top-dose-only effect; inactive = no such curve, though single readings can be large or run the other way; also: the source files actives as falling curves though it sought activators and does not explain the sign; nearly all actives have a fitted effect of over 65% in size
Target sequence (P80244 whole entry, looked up): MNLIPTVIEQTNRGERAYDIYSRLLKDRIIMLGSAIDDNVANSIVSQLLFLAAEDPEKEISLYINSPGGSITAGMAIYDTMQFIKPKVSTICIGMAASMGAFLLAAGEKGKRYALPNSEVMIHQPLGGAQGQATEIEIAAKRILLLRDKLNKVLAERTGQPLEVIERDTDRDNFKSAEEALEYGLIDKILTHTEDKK
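FRET quenching reversal measured ClpP activation: 10 microg/mL B. subtilis ClpP at pH 8 with the FRET-FV decapeptide, read at 430 nm after 320 nm excitation. The 20-min minus 0-min signal was scaled between DMSO/no-enzyme wells and ADEP (5.8 microM final).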
uPA surface inh: cell surface uPA generation inhibition; cell surface uPA generation assay, qHTS; hit rate 0.31% among 330,000; AID 540303; Potency, µM (series often up to 38.3 µM), actives largely listed as inhibitors; active = well fitted inhibition curve with a large enough effect; inconclusive = small, poorly fitted or top-dose-only effect; inactive = no such curve, though single readings can be large or run the other way; tested in mouse RAW 264.7 cells; also: nearly all actives have a fitted effect of over 55% in size
Sfp inh: Sfp phosphopantetheinyl transferase inhibition; Q9F4F7; Potency, µM, most hits filed as inhibitors; Biochemical Sfp PPTase activity, qHTS; hit rate 3.5% among 310,000;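 also: the enzyme is Sfp with the accession as filed and its product quenches rhodamine fluorescence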
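Fluorescence-quenching assay: 15 nM Sfp-PPTase preincubated 15 min at room temperature with compound, then 5 uM rhodamine-CoA and 12.5 uM BHQ-2-labelled YbbR peptide added. Fluorescence (ex 525/em 598 nm) read at start and after 30 min; difference gives rate.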
TCR act: T cell receptor activation | primary human leukocytes, anti-CD3, IL-2 HTRF, 48 h | AID 504894 | 330,000 tested, under 10 active | Potency, µM (highest dose often 9.22 µM), actives largely listed as activators
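TCR engagement came from a-CD3 beads alone, with compounds added to primary human leukocytes for 48 hr. Secreted IL-2 bridged europium cryptate- and d2-labelled anti-IL-2 antibodies, giving FRET emission at 665nm after 320nm excitation.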
Numbers stand for hits; n = inactive; u = inconclusive; x = no result shown. Unless noted, calls follow the shape of the dose curve; as a rule, active = well fitted curve in the direction sought with a large enough effect; inconclusive = small, poorly fitted or top-dose-only effect, or another doubt; inactive = no such curve, though single readings can be large; an effect the other way counts as inactive or inconclusive.

SMILES	ClpP mod	uPA surface inh	Sfp inh	TCR act
CCOc1ccc(NC(=O)CN(C)C(=O)c2ccccc2OCCOc2ccccc2)cc1OCC	n	n	x	n
C/C(=N/O)c1ccccn1	n	n	40µM	n
CCC(Cc1c(I)cc(I)c(O)c1I)C(=O)O (stereo not drawn)	x	x	56.2µM	x
C=CCn1c(SCCN2C(=O)c3ccccc3C2=O)nc2scc(-c3ccccc3)c2c1=O	n	n	n	n
O=[N+]([O-])c1ccc(Nc2nccc(Cl)n2)cc1	x	n	x	n
CC[n+]1c(/C=C(/C)SC)sc2ccccc21	n	n	u	n
N#Cc1ccc(C(=O)CSc2n[nH]c(=O)n2Cc2ccco2)cc1	28.2µM	n	n	n
S=C1SCN(CC2CC2)CN1CC1CC1	x	n	35.5µM	n
CCOC(=O)c1ccc(NC(=S)N2CCCC(C(=O)OCC)C2)cc1 (stereo not drawn)	x	n	n	n
Nc1c(C(=O)NCC2CCCO2)c2nc3ccccc3nc2n1/N=C/c1ccncc1 (stereo not drawn)	n	n	x	n
CC(C)(C)c1cc(CCC(=O)NCc2ccccn2)cc(C(C)(C)C)c1O	n	u	n	n
CN1CCN(c2ccccc2NC(=O)c2ccc(-c3ccc(Cl)cc3Cl)o2)CC1	u	x	56µM	x
COc1ccc(OC)c(NC2=C(c3ccccc3)C(=O)c3ccccc32)c1	n	x	x	x
CN(C)CCCNc1cc(N2CCN(C3CCCCC3)CC2)c2noc3c2c1C(=O)c1ccccc1-3	n	x	x	x
O=C(CSc1ncnc2sc3c(c12)CCCC3)c1ccco1	u	n	u	n
Cn1c(=O)c(=O)n(C)c2cc(N3CCCC3)c(NC(=O)c3ccc(C(C)(C)C)cc3)cc21	35.5µM	x	x	x
Cc1[nH]n(-c2ccccc2)c(=O)c1/C=N/NC(=O)c1cccc(F)c1	n	u	n	n
CC(Cc1n[nH]c(=S)n1N)c1ccccc1 (stereo not drawn)	n	n	56.2µM	n
COc1cc(OC)cc(C(=O)NCC(=O)OCC(=O)c2cc(C)n(Cc3ccco3)c2C)c1	10µM	n	n	n
CCOc1ccccc1NC(=O)CSc1nc2ccccc2c2nc(CCn3cncc3C)nn12	n	x	x	x
CCOc1cc(C2C(C(N)=O)=C(C)Nc3ncnn32)cc(Br)c1O (stereo not drawn)	n	x	x	x
CCOC(=O)c1ccc(NCc2ccc3c(c2)OCO3)cc1	n	n	56µM	n
CCOc1ccc(OCC)c(C2C(C#N)=C(N)N(c3cccnc3)C3=C2C(=O)CC(C)(C)C3)c1 (stereo not drawn)	n	n	31.6µM	n
C=C1C[C@]23CC[C@H]4C(CO)(CO)C[C@@H](O)C[C@@]4(C)[C@@H]2CC[C@H]1C3	x	x	n	x
O=C(NCc1cccc(Br)c1)c1cc(-c2ccccc2)nn1CC1CC(c2cccc([N+](=O)[O-])c2)=NO1 (stereo not drawn)	n	n	x	n
SMILES	ClpP mod	uPA surface inh	Sfp inh	TCR act
C[C@H](CO)N1C[C@H](C)[C@@H](CN(C)C(=O)C2CCOCC2)Oc2ncc(Br)cc2C1=O	n	x	x	x
Nc1nc(-c2cccnc2)nn1S(=O)(=O)c1ccccc1	35µM	n	x	n
Cc1nc2nc(-c3ccccc3)[nH]n2c(=O)c1Cc1ccccc1	u	n	n	n
Cc1ccc(CNC(=O)c2cc3c(s2)-c2ccccc2SC3)cc1	n	x	x	x
Cc1cccc(OCc2ccc(-c3nc(C#N)c(N4CCC(C(N)=O)CC4)o3)o2)c1	n	x	x	x
CC1Cc2ccccc2N1c1ncnc2c1nnn2Cc1ccccc1 (stereo not drawn)	n	x	28.2µM	x
CN1CCN(S(=O)(=O)c2ccc(NC(=S)NC(=O)c3ccc(Cl)cc3)cc2)CC1	n	n	22µM	n
CCC(C)Sc1nc2c(c(=O)[nH]c(=O)n2C)n1CC(O)COc1ccccc1C (stereo not drawn)	n	n	39.8µM	n
CC(=O)N/N=c1\sc2ccccc2n1C	x	n	n	n
NC(=O)c1ccc2c(=O)n3c(-c4cc(Cl)c(N)c(Cl)c4)csc3nc2c1	n	5µM	n	n
COc1cc2c(cc1OC)CN(C(=O)c1sccc1C)CC2	28.2µM	n	n	n
Cc1cc(C(=O)Nc2ccc(N3CCOCC3)c3nonc23)ccc1[N+](=O)[O-]	x	n	n	n
Nc1c(C(=O)Nc2ccccc2Cl)nnn1Cc1cccc(Cl)c1	n	x	x	x
COC(=O)Cc1c(C)nc2nc(-c3ccco3)[nH]n2c1=O	u	n	56µM	n
CCN1CCN(c2cc3c(cc2F)c(=O)c(S(=O)(=O)c2ccc(OC)cc2)cn3CC)CC1	7.94µM	x	x	x
CC(C)=NNc1nc(-c2ccccc2)c(C)s1	x	n	56.2µM	n
CCN(CC)C(=O)c1sc2c(c1C)c(=O)n(-c1ccccc1)c(=O)n2CC(=O)Nc1ccc(C)cc1C	n	x	x	x
O=C(NN1CCOCC1)NC12CC3CC(CC(C3)C1)C2	n	n	n	n
CCCNC(=O)C1(C)CCN(C(=O)c2oc3ccccc3c2C)C1 (stereo not drawn)	n	x	x	x
COc1ccc(C2CC(c3cccs3)=Nc3ccccc3S2)cc1 (stereo not drawn)	n	u	22µM	n
Oc1ccc2ccccc2c1CNc1cnc2ccccc2c1	n	n	28µM	x
O=c1c2cn[nH]c2[nH]c(=S)n1-c1ccccc1	n	n	14µM	n
CCCOC(=O)c1ccccc1O	x	x	n	x
CCOc1ccc(-n2nc(CO)c(C(=O)NCc3cccnc3)n2)cc1	6.31µM	x	x	x
CCOc1ccc(/C=N/NC(=O)c2ccccc2NC(=O)c2ccc(OC)cc2)cc1	28.2µM	n	n	n
SMILES	ClpP mod	uPA surface inh	Sfp inh	TCR act
CCOC(=O)c1cc(-c2ccccc2)n(CCCC(=O)Nc2ccc(C)c(Cl)c2)c1C	n	x	x	x
O=C(NCCC(=O)N1CCNC1=O)OCc1ccccc1	n	n	50.1µM	n
COc1ccccc1C(=O)Nc1ccnn1C1CCN(Cc2cn(C)c3ccccc23)CC1	n	10µM	n	n
COC(=O)c1scc(C)c1S(=O)(=O)Nc1ccc(C)cc1	x	n	50µM	n
CC(/C=C/c1ccco1)=N\NC(=O)c1cccnc1	n	n	56µM	n
CC1CCc2c(sc(NC(=O)c3cccs3)c2C(=O)O)C1 (stereo not drawn)	n	4µM	n	n
CC(C)c1cc(=O)n2[nH]c(N)nc2n1	x	n	79µM	n
O=C(COc1ccc(Br)cc1CO)Nc1ccccc1F	10µM	n	n	n
CCc1cc(C(=O)Nc2sc(C)c(CC)c2C#N)no1	n	x	x	x
COc1cccc2c1NC(C(=O)O)C1CC=CC21 (stereo not drawn)	n	n	7.9µM	n
CCCNC(=O)c1c(C)nn(-c2cccc(C)c2)c1-n1cccc1	n	x	x	x
COc1ccc(OCc2ccc(-c3nc(C#N)c(N4CCC(C(N)=O)CC4)o3)o2)cc1	35.5µM	x	x	x
O=C(CCNS(=O)(=O)c1cccc2nsnc12)Nc1ccc(F)cc1	n	x	x	x
COc1cc2cc(C(=O)N[C@@H](Cc3ccccc3)C(=O)O)n(C)c2c(OC)c1OC	n	n	n	n
CN(C)c1ccc(/C=C/c2ccc3cc(N)ccc3n2)cc1	n	x	x	x
COc1ccc(CNc2nc3nc(C)cc(C)n3n2)cc1	u	x	n	n

Screening data deposited in PubChem by National Center for Advancing Translational Sciences (NCATS).
